# ± gives the standard deviation of the averaged measurements.
# Tested on: Renilla luciferase (RLuc)
# Assay: residual bioluminescent signal relative to negative control without GSH; higher = less interference (more residual luciferase signal)
# Settings: screening conditions buffer
# Method: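 Selected metal salts at 3-4 concentrations tested on purified FLuc, NLuc or RLuc in screening buffer with 0, 0.2 or 2 mM glutathione added; 10 min enzyme pre-incubation at RT, luminescence 10 min after substrate. Signal normalised to negative control without GSH (% N_VALUE); triplicate wells.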
# [1] = metal salt concentration 1 mM, glutathione 0 mM
# [2] = metal salt concentration 1 mM, glutathione 0.2 mM
# [3] = metal salt concentration 1 mM, glutathione 2 mM
SMILES,"residual bioluminescent signal (metal salt concentration 0.005 mM, glutathione 0 mM) [%]","residual bioluminescent signal (metal salt concentration 0.005 mM, glutathione 0.2 mM) [%]","residual bioluminescent signal (metal salt concentration 0.005 mM, glutathione 2 mM) [%]","residual bioluminescent signal (metal salt concentration 0.536 mM, glutathione 0 mM) [%]","residual bioluminescent signal (metal salt concentration 0.536 mM, glutathione 0.2 mM) [%]","residual bioluminescent signal (metal salt concentration 0.536 mM, glutathione 2 mM) [%]",residual bioluminescent signal [1] [%],residual bioluminescent signal [2] [%],residual bioluminescent signal [3] [%],"residual bioluminescent signal (metal salt concentration 5 mM, glutathione 0 mM) [%]","residual bioluminescent signal (metal salt concentration 5 mM, glutathione 0.2 mM) [%]","residual bioluminescent signal (metal salt concentration 5 mM, glutathione 2 mM) [%]","residual bioluminescent signal (metal salt concentration 0.02 mM, glutathione 0 mM) [%]","residual bioluminescent signal (metal salt concentration 0.02 mM, glutathione 0.2 mM) [%]","residual bioluminescent signal (metal salt concentration 0.02 mM, glutathione 2 mM) [%]","residual bioluminescent signal (metal salt concentration 0.118 mM, glutathione 0 mM) [%]","residual bioluminescent signal (metal salt concentration 0.118 mM, glutathione 0.2 mM) [%]","residual bioluminescent signal (metal salt concentration 0.118 mM, glutathione 2 mM) [%]","residual bioluminescent signal (metal salt concentration 0.5 mM, glutathione 0 mM) [%]","residual bioluminescent signal (metal salt concentration 0.5 mM, glutathione 0.2 mM) [%]","residual bioluminescent signal (metal salt concentration 0.5 mM, glutathione 2 mM) [%]"
[Cl][Fe]([Cl])[Cl] [iron(III) chloride],115 ± 9.3,116 ± 14,161 ± 26,36.6 ± 8,53 ± 4.8,101 ± 13,33.4 ± 2,39.3 ± 5.5,48.9 ± 13,2.29 ± 1.6,0.915 ± 0.4,2.06 ± 1.4,,,,,,,,,
[Cl][Fe][Cl] [iron(II) chloride],,,,,,,12.3 ± 4.2,18.7 ± 10,32 ± 11,,,,86.2 ± 14,91.9 ± 18,122 ± 5.5,47.6 ± 13,56.5 ± 11,75.7 ± 7.6,16.5 ± 3.1,22.9 ± 4.2,31.1 ± 5.1
